Screening results from PubChem.
Dicer inh: inhibitors of human Dicer processing of pre-microRNA; 47,000 compounds, 6% hits; cat-ELCCA pre-miR-21 Dicer processing, chemiluminescence; active compounds read high; z-score at 25 µM; Q9UPY3; in the data active = z-score above about 3, passing the limit was not always enough;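 also: plate controls were vehicle for no effect and no enzyme for full effect; higher signal means more uncleaved substrate so more Dicer inhibition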
The depositor's hits bear a star. This excerpt belongs to a sample that is enriched for hits.

SMILES	Dicer inh
CC(C)(C)OC(=O)NCCNC(=O)Nc1ccccc1C(F)(F)F	-0.78
CCOC(=O)CSc1nc(SCC(=O)OCC)c2c3c(sc2n1)CCC3	2.9
Fc1ccc(Nc2nc(-c3ccncc3)cs2)cc1	2.2
COc1ccc(-c2csc(-c3c(C)noc3N)n2)cc1	3.6
Cn1nc(-c2ccccc2)cc1NC(=O)Nc1ccc(OCc2ccccc2)cc1	0.53
COc1cccc(C=NCCCC2C=NNC2=O)c1O (centres undefined)	5.2*
COC(=O)c1sc(C(F)(F)F)c(-c2ccccc2)c1N	0.54
O=C(CCC(C(=O)O)N1C(=O)c2ccccc2C1=O)Nc1ccc2c(c1)COCO2 (centres undefined)	-1.8
Cc1cc(O)c(C(C)C)cc1NC(=O)c1cc(C(C)(C)C)oc1C	-0.29
Fc1ccc(C2Sc3ccccc3N=C3c4ccccc4SCC32)cc1 (centres undefined)	-2.3
CCCCCCCNc1c2c3c(cccc3n(C)c1=O)C(=O)c1ccccc1-2	-0.78
CCc1cc2c(=O)c(-c3nc4ccccc4[nH]3)coc2c(CN2CCC(C)CC2)c1O	4.9*
CC(C)(C)c1cc2nc(-c3ccccc3)cc(=O)n2[nH]1	-1.1
CCOC(=O)c1cc(-c2ccc(Br)s2)n[nH]c1=O	0.81
O=C1C(=O)N(CCCn2ccnc2)C(c2ccco2)/C1=C(\O)c1ccc(Cl)cc1 (centres undefined)	-0.15
Nc1c(-c2ccc(Cl)cc2)cnn1-c1ncc(C(F)(F)F)cc1Cl	1.1
COC(=O)c1ccc([C@@H]2Nc3ccccc3[C@@H]3C=CC[C@@H]32)cc1	1.1
Cc1ccc(-c2c3c(=O)n(C)c(=O)n(C)c3cn2-c2ccc(N)cc2)cc1	-0.53
O=C(c1ccccc1)c1c(CS(=O)(=O)c2ccc(C(F)(F)F)cn2)[nH]n(-c2ccccc2)c1=O	-1.2
COc1ccc(NC(=O)Nc2cccc(Cl)c2Cl)c(OC)n1	-0.73
N/C(=N\NC(=O)Nc1ccc(Cl)cc1)c1ccccn1	6.6
S=c1[nH]nc(Cc2ccccc2)n1-c1ccc(Cl)cc1	-0.95
O=C(CN1C(=O)c2ccccc2S1(=O)=O)c1ccccc1	-1.1
N#Cc1c(N)n(Cc2ccccc2)c(=O)c2cccnc12	-1.9
Cc1ccc(NC(c2ccccn2)c2ccc3cccnc3c2O)c(C)c1 (centres undefined)	-1.2
SMILES	Dicer inh
Cc1cc(Br)c(-n2cccc2)c(Br)c1Cl	-1.1
CC(=O)N1N=C(c2ccc(C)cc2)OC1c1cccnc1 (centres undefined)	0.44
Cc1nnc(N2C(=O)C(=O)/C(=C(/O)c3ccc(Cl)cc3)C2c2ccccc2F)s1 (centres undefined)	1.4
CCN(CC)C(=O)Oc1ccc2c(C(F)(F)F)cc(=O)oc2c1	5.3
O=C(Nc1ccc(S(=O)(=O)N2CCCC2)cc1)C1c2ccccc2Oc2ccccc21	-0.97
CC(=O)Cn1cnc2c(nnn2Cc2ccccc2Cl)c1=O	-1.2
COc1cc(C2NC(C(=O)O)CS2)ccc1OCc1ccccc1C (centres undefined)	-0.97
O=c1oc(-c2ccccc2)nc2sc3c(c12)CCCCC3	3.1*
CCOC(=O)c1cncc(Br)c1	2.2
CN/N=C/c1ccc(-c2ccc([N+](=O)[O-])cc2)o1	2.1
O=C(CSc1nc(C(F)(F)F)cc(=O)[nH]1)c1ccc(Cl)cc1	-1.2
Cc1cc(C)c(N=C2SCC(=O)N2Cc2ccco2)c(C)c1	4.8*
CN(C)c1ccc(CNc2nc3ccccc3n2C)cc1	-0.16
Cc1c(NC(=O)Nc2ccc(Cl)cc2Cl)sc2nc(-c3ccc(Cl)cc3)nn12	-1.9
CCOc1cc(C2Nc3ccc4ccccc4c3C3=C2C(=O)CC(C)(C)C3)ccc1O (centres undefined)	0.64
COc1cc(C2Nc3cccc4cccc(c34)N2)ccc1O	3.6*
CC(C)(C)c1nnc(NC(=O)Cn2c(=O)sc3ccccc32)s1	-1.3
CC(=O)O/N=C(\N)c1nccnc1Sc1ccc(Cl)cc1	-1.1
COc1ccc(C(=O)/C(C#N)=N/Nc2cccc(Cl)c2Cl)cc1	8.3*
C=CCOC(=O)C1=C(C)NC2=C(C(=O)CC(C)(C)C2)C1c1ccc(O)c(OC)c1 (centres undefined)	-0.4
O=C(Oc1ccc(OC(=O)c2ccncc2)cc1)c1ccncc1	0.9
O=C1C(=O)N(Cc2ccc(CN3C(=O)C(=O)c4ccccc43)cc2)c2ccccc21	3*
Nc1ccc(-c2nc3ccccc3n2CCOc2ccccc2)cc1	4.3*
O=C(c1ccc2c(c1)CCO2)N1CCN(C(=O)c2ccc3c(c2)CCO3)CC1	-0.49
CC(CC(=O)O)CC(=O)Nc1ccccn1 (centres undefined)	0.15
SMILES	Dicer inh
N#Cc1ccccc1NS(=O)(=O)c1cccs1	-0.84
COc1nccc(C(F)(F)F)c1C(=O)Nc1c(C)cccc1C	2.6
C=CCOc1ccc(C2c3c(oc4ccccc4c3=O)C(=O)N2c2ccccn2)cc1 (centres undefined)	4.1*
COc1cc(C2c3c(oc4cc(C)c(C)cc4c3=O)C(=O)N2CCCN(C)C)ccc1O (centres undefined)	0.06
O=C1CC(c2ccccc2)CC2=C1C(c1ccco1)n1ncnc1N2 (centres undefined)	3.9*
COc1ccc(NC(=O)CSc2nnc(-c3csc4c3CCCC4)o2)cc1	0.92
CCCCSC1=C(C#N)C(=O)NC(c2ccc(C(=O)O)cc2)S1 (centres undefined)	-1.4
CN(c1c2c(nn1C)CCCC2)S(=O)(=O)c1ccc(Cl)cc1	0.8
Cn1c(-c2cccc(Br)c2)cnc1NCc1ccccc1	3.8*
Brc1ccc2c(c1)c1ccccc1n2CN1CCCCC1	2.1
Cc1nnc(N2C(=O)c3oc4ccccc4c(=O)c3C2c2ccc(Br)cc2)s1 (centres undefined)	0.37
O=C(N1CCCC1)C1(c2ccccc2)CCOCC1	3*
COc1ccc(C2C(C#N)=C(N)OC3=C2C(=O)CC(C)(C)C3)cc1OCc1ccccc1 (centres undefined)	3*
COc1ccc2c(c1)c(=O)oc1c(C)c(OCC(=O)O)ccc12	-0.95
C=CCN=C1NC(=O)C(CC(=O)Nc2ccc(Cl)cc2)S1 (centres undefined)	-0.91
Cc1nnc(N2C(=O)C(=O)/C(=C(/O)c3ccccc3)C2c2ccccc2F)s1 (centres undefined)	0.96
O=C(Nc1cc2ccccc2s1)NC1Cc2ccccc2C1	-0.16
O/N=C/c1c(-c2ccc(Cl)cc2)[nH]c2ccccc12	5*
CCOc1ccc(/C(O)=C2/C(=O)C(=O)N(CCCOC)C23C(=O)N(C)c2ccccc23)cc1 (centres undefined)	2.5
CCN1C(=O)C2(/C(=C(/O)c3ccc(F)cc3)C(=O)C(=O)N2CCCN2CCOCC2)c2ccccc21 (centres undefined)	2.4
NC(=NC(=O)c1cccc(Cn2cc(C(F)(F)F)ccc2=O)c1)c1ccccc1	-0.66
Cc1ccc(SCc2cc(=O)[nH]c(Nc3nc(C)c4cccc(C)c4n3)n2)cc1	1.8
Cc1cc(Cl)cc(C)c1OCCn1ccnc1	1.2
Cc1ccc(C(=O)CC2(O)C(=O)N(Cc3ccc(Cl)cc3)c3ccccc32)cc1 (centres undefined)	2.7
Cc1ccc2oc3c(c(=O)c2c1)C(c1ccc(F)cc1)N(c1ccccn1)C3=O (centres undefined)	0.58
SMILES	Dicer inh
CCOC(=O)CSc1nncc(=O)[nH]1	-1.1
OC(C#CCN1CCOCC1)c1cccs1 (centres undefined)	4*
O=C(COc1ccc(Cl)cc1)N1CCN(Cc2ccc3c(c2)OCO3)CC1	0.41
Cc1cc(NC(=O)c2ccc(Cl)cc2Cl)n(C(C)(C)C)n1	1.2
CN(C)S(=O)(=O)N(CC(=O)Nc1ccc(Br)c(Cl)c1)c1ccccc1	2.3
CCOC(=O)Oc1ccc2c(=O)c(Oc3cc(C)cc(C)c3)coc2c1	0.12
O=C1CC(c2ccccc2)Cc2nc(NCc3ccco3)ncc21 (centres undefined)	3.9*
CCOCCOC(=O)C1=C(C)NC2=C(C(=O)CC(c3ccccc3)C2)C1c1ccc(CC)cc1 (centres undefined)	-0.06
CCOC(=O)N1CCN(CC(O)COc2cc(C)cc(C)c2)CC1 (centres undefined)	2.6
CCCc1cc2c(c(N)n1)c(=O)oc1ccccc12	-0.55
